Source: PubChem BioAssay
This is a sample that favours compounds with a hit; in the whole collection about 28% have one here.
CYP2C9 act: CYP2C9 (human) activation. activation factor at 5 µM. P11712. 1.4% of 96,000 active. recombinant CYP2C9, luciferin-H conversion, luminescence; stronger effect = higher value; factor 1 = untreated enzyme, 0 = blocked;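 active = activation factor of 2 or more for CYP2C9 at a 5 µM dose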;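 also: 0 = sulfaphenazole-blocked wells and 1 = vehicle-only wells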
CYP2C19 activ: increases human CYP2C19 enzyme activity; P33261; recombinant CYP2C19, luciferin-H EGE luminescence; stronger effect = higher value; 0 = fully inhibited enzyme, 1 = untreated enzyme; activation factor at 5 µM; 96,000 tested, under 10 active;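 active = activation factor of at least 2 at 5 µM in the primary screen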;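 also: 0 = wells with 2.5 mM tranylcypromine and 1 = vehicle-only wells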
PLK1 PBD inh: blocks phosphopeptide binding to human Plk1 polo box domain; Plk1 PBD phosphopeptide binding, fluorescence polarization; inhibition, %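 (tested at about 20 µM)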; 0.13% of 97,000 active; AID 693; in the data active = inhibition above about 34%, passing the limit was not always enough
PLK1 inh: inhibitors of human PLK1 kinase; P53350; recombinant PLK1 kinase, TR-FRET peptide phosphorylation; inhibition, % at 10 µM; 0.53% of 97,000 active;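 active = inhibition of 50% or more in the single-concentration screen; inactive = inhibition below 50%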;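 also: 0% = DMSO max control and 100% = H-89 dihydrochloride min control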
CYP2C9 inh: human CYP2C9 inhibition; P11712; CYP2C9 Supersomes, luciferin-H conversion, luminescence; inhibition, % at 5 µM; 20% of 96,000 active; AID 777;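 active = blocking of liver enzyme CYP2C9 beyond about 50% at 5 µM, limit read from the data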
CYP2C19 inh: inhibitors of human CYP2C19. inhibition, % at 5 µM. P33261. AID 778. CYP2C19 Supersomes, luciferin-H EGE luminescence, 30 min. 21% of 96,000 active;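 active = CYP2C19 inhibition above a set limit at 5 µM in the primary screen, cut at about 50% in these data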;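 also: plate controls were negative control wells for no effect and 2.5 mM tranylcypromine positive control for full effect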
An asterisk follows results filed as active; / = no result shown.

SMILES	CYP2C9 act	CYP2C19 activ	PLK1 PBD inh	PLK1 inh	CYP2C9 inh	CYP2C19 inh
CCCn1c(SCC(=O)c2cc(OC)ccc2OC)nnc1-c1ccco1	0.5	0	10	3	46	97*
COc1ccc(Sc2cnn(-c3ccccc3)c(=O)c2Cl)cc1	0.1	0.6	-7	-20	85*	35
C=CCNC(=O)C(C)Sc1ccc(Cl)cc1 (stereo not given)	0.6	0.3	-29	-7	39	70*
O=C(O)c1cc2cc(Cl)ccc2oc1=O	1.1	1	17	7	-5	-5
COCCNC(=O)C1CC(c2ccc(F)cc2)=NO1 (stereo not given)	1	0.9	44	-15	-3	7
N#CC1=C(N)NC(SCc2ccccc2)=C(C#N)C12CCCCC2	0	0	-7	-2	100*	100*
COC(=O)c1cccc(Cn2nnc3ccccc3c2=O)c1	0.7	0.5	24	-8	26	51*
O=C(CSc1nnnn1C1CCCCC1)NCc1ccccc1	0.4	0.4	15	-7	62*	62*
O=C(NC1CCCC1)C1CCCN(S(=O)(=O)c2ccc(-n3cnnn3)cc2)C1 (stereo not given)	0.9	1.1	/	/	7	-14
O=C(Cc1ccccc1)NNC(=O)c1cccs1	1	0.7	0	-4	0	30
O=C1CC(N2CCC(c3nc4ccccc4o3)CC2)C(=O)N1c1ccc(Cl)cc1 (stereo not given)	/	/	-15	-11	/	/
COc1ccccc1NC(=O)CN(c1ccc(C23CC4CC(CC(C4)C2)C3)cc1)S(C)(=O)=O	0.4	1	34	-2	64*	3
Cc1ccc(C)c(NC(=S)NNC(=O)c2csc3c2CCC(C)C3)c1 (stereo not given)	0.5	0.1	10	-8	53*	86*
N#C/C(=C\c1ccc(N2CCOCC2)o1)c1ccccc1	0.7	0.9	-33	-16	25	14
Cn1cc([N+](=O)[O-])c(C(=O)Nc2ccn(Cc3c(F)c(F)cc(F)c3F)n2)n1	1.6	0.9	-24	-12	-63	14
CC(=NCc1ccccc1)C1=C(O)COC1=O	1.2	0.9	15	1	-16	9
CC1Cc2ccccc2N1C(=O)CSc1nc(N)cc(=O)[nH]1 (stereo not given)	0.9	1	-23	-8	12	1
Cc1c(C(=O)NCCN2CCOCC2)oc2ccc(S(=O)(=O)N3CCCCCC3)cc12	0.7	0.9	/	/	27	10
N#C/C(C(=O)NCc1ccco1)=C1/SC(Cc2ccc(F)cc2)C(=O)N1c1ccccc1 (stereo not given)	1.2	1.1	/	/	-20	-8
CCOC(=O)c1sc(Nc2cccc(C)c2C)nc1C	0.3	0.9	-6	-10	70*	11
CCOC(=O)/C(=C\c1cccnc1)C(=O)c1cc(C(C)=O)c(Nc2ccccc2)s1	0	0.3	1	12	100*	65*
CCOC(=O)CSc1nnc(CNC(=O)c2cccs2)n1-c1cc(C)ccc1C	0.8	1	-6	-6	20	-1
CCC(C)(C)n1nnnc1C(c1ccc(OC)c(OC)c1)N1CCN(c2cccc(OC)c2)CC1 (stereo not given)	0.1	0.4	-3	-13	86*	56*
CC(=O)c1c(C)[nH]c(C(=O)CSc2nnc(C3CCCCC3)n2N)c1C	1	1	19	-5	4	-4
CS(=O)(=O)N(CC(N)=O)c1ccc2c(c1)OCO2	1.1	1.1	-7	0	-14	-8
O=C(c1ccc(S(=O)(=O)N2CCCCC2)cc1)N1CCCc2ccccc21	0.2	0.7	-4	-9	76*	27
CCn1c(SCC(=O)c2ccccc2)nc2c(c1=O)SC(C)C2 (stereo not given)	0.1	0.6	/	/	90*	38
O=C(NCc1ccco1)C1CC(c2cccc([N+](=O)[O-])c2)=NO1 (stereo not given)	1.3	1	7	-11	-26	1
CCOc1ccc(-c2nc(N)ncc2Oc2ccccc2Br)c(O)c1	0.9	0.8	6	-7	6	17
